Each structure is given as a SMILES string. In all, about 340,000 compounds went through this assay and about 12,000 (3.5%) were called active. Inconclusive results (about 18%) are left out. Shown is part of a subset that was picked to be rich in actives. A number with no mark means an inactive call. Calls follow the shape of the dose curve; as a rule, active = well fitted inhibition curve with a large enough effect; inconclusive = small, poorly fitted or top-dose-only effect, or another doubt; inactive = no such curve, though single readings can be large or run the other way.
% is scaled to controls: 0 for no effect and ±100 for the full control effect.

The nature of the assay: qHTS Assay for Inhibitors of Hepatitis C Virus (HCV). As to conditions: Huh7.5.1 HCVcc-Cre infection, luciferase reporter, 44 h; series mostly up to 41.8 µM; activity change, negative = inhibition: at the top concentration. The source says: Hepatitis C virus (HCV) infects about 200 million people in the world. Many infected people progress to chronic liver disease including cirrhosis with a risk of developing liver cancer. To date, there is no effective vaccine for hepatitis C. Current therapy based on interferon is only effective in about half of the patients and is associated with significant adverse effects. The fraction of people with HCV who can complete a successful treatment is estimated to be no more than 10 percent. Recent development of direct-acting antivirals against HCV, such as protease and polymerase inhibitors, is promising but still requires combination with peginterferon and ribavirin for maximal efficacy. In addition, these agents are associated with high rate of resistance and many have significant side effects. Due to the lack of a culture system for infectious HCV, the search for new HCV drugs has been greatly hampered. […] High-throughput screening (HTS) with an infectious HCV system would cover the complete spectrum of potentially druggable targets in all stages of HCV lifecycle, and would have more biological relevance than other cell-based assays. Moreover, targeting several key processes in the viral life cycle may not only increase antiviral efficacy; more importantly, it may also reduce the capacity of the virus to develop resistance to the compound. The goal of this project is to identify novel HCV inhibitors as new therapies for hepatitis C, using a highly sensitive and specific assay platform which is based on a HCV infectious cell culture system established in the laboratory and adapted for high-throughput HCV drug screen. NIH Chemical Genomics Center [NCGC] NIH Molecular Libraries Probe Centers Network [MLPCN] MLPCN Grant: MH095511 Assay Submitter (PI): Jake Liang, NIDDK
The assay will start with plating 1,000 cells/well in 3 µL volume and culture for 4 h. Then 23 nL of compounds from the library collection will be added to each well, followed by adding 2.5 µL of HCVcc-Cre virus (~ 0.5 moi) and further cultured for 44 h before the luciferase assay. A volume of 4.5 µL luciferase substrates will be added to each well and the plates will be incubated at room temperature for 15 min. and then read for 15 sec. for the luciferase activity
(In general: Quantitative high-throughput screening tests each substance at several concentrations.)
On to `COc1cccc(NC(=O)C2CCCN2C(=O)OCc2ccccc2)c1` (stereo not drawn), for which the “activity change, negative = inhibition” value was 13.3%.
The same measure, in the same setting: under `Cc1cc(C(C)(C)C)n2nc(C)c(-c3ccccc3)c2n1` stands 9.38%.
On to `CON(C)S(=O)(=O)c1ccc2c(c1)NC(=O)C1CCCN21` (stereo not drawn), for which the Potency is 8.91 µM (active).
In the case of `c1ccc2c(c1)CSc1sccc1C2=C1CCNCC1`, the Potency is 15.8 µM (active).
Take `CNC(=O)c1cc2c(ccc3ccccc32)oc1=N`: the “activity change, negative = inhibition” value is 3.09%.
The same measure, in the same setting: the same measure for `COc1cccc(CSc2nc3nc(C)cc(C)n3n2)c1`: -14.8%; for `COc1ccccc1C(=O)COC(=O)COc1ccc(C#N)cc1`: 12.2%.
The same measure, in the same setting: the same measure for `Cc1ccc(S(=O)(=O)N2CCCCC2)cc1NC(=O)[C@@H]1CCCN1C(=O)c1cccs1`: -2.57%; for `CCOC(=O)C1CCN(C(=O)CSc2cc(=O)n(C)c3ccccc23)CC1`: 9.61%.
Same read-out and setting: the same measure for `O=C(Nc1ccn(CCCNCc2ccc3[nH]ccc3c2)c(=O)n1)OCc1ccccc1`: 5.42%.
Turning to `NC(=O)C1(Nc2ccc([N+](=O)[O-])cc2)CCCC1`, the “activity change, negative = inhibition” value was -3%.
The same measure, in the same setting: under `COc1cc(OC)cc(C(=O)NNC(=O)CNC(=O)c2ccc(Br)o2)c1` stands 10.2%.
Same read-out and setting: under `Cc1nn(Cc2ccccc2)c(C)c1C(=O)NCCN1C(=O)S/C(=C\c2ccc(F)cc2)C1=O` stands -17.6%; under `Cc1ccc(S(=O)(=O)N2CCN(C(=O)c3ccc(-n4cncn4)c([N+](=O)[O-])c3)CC2)cc1`, -1.61%.
As to `COc1ccc(/C=C(\NC(=O)c2ccccc2)C(=O)NCCN2CCOCC2)cc1OC`, the “activity change, negative = inhibition” value was 11.8%.
The same measure, in the same setting: the same measure for `CCOC(=O)c1c(NC(=S)Nc2ccccc2C)sc2c1CCC2`: -26.7%; for `CCOc1ccc2nc(N(CCN(C)C)C(=O)c3ccc4ccccc4c3)sc2c1`: -27.4%.
`Cn1c(=O)[nH]c(=O)c2c1nc(N1CCN(C(c3ccccc3)c3ccccc3)CC1)n2CCO`: the Potency is 10 µM (active).
On to `CC1=CC(C)(C)N(C(=O)CSc2nnc(-c3ccccc3)o2)c2ccc(C)cc21`, for which the Potency is 11.2 µM (active).
In the case of `CCCNC(=O)c1ccc(Cl)c(Cl)c1`, the “activity change, negative = inhibition” value was -15.3%.
The same measure, in the same setting: the same measure for `CCOc1ccc(NC(=O)CN(C)C(=O)CSc2ccccc2)cc1OCC`: -2.17%; for `COC(=O)COc1ccc(S(=O)(=O)Nc2ccc(NC(C)=O)cc2)cc1`: 0.696%; for `O=c1[nH]c2c(c(=O)n1-c1ccccc1)CCO2`: 25.9%.
The same measure, in the same setting: under `CCN(C(=O)COC(=O)CCC(=O)c1cccs1)C1CCCCC1` stands 6.03%; under `CCOC(=O)c1sc2nc(SC)nc(-c3ccccc3)c2c1N`, -1.48%.
Regarding `COc1cc(C(=O)CCc2ccc3c(c2)OCO3)cc(OC)c1OC`, the Potency is 14.1 µM (active).
For `COc1ccc(N=C2C=CC(=O)O2)cc1`, the “activity change, negative = inhibition” value was 2.73%.
The same measure, in the same setting: the same measure for `CC(C=Cc1ccccc1)=NNS(=O)(=O)c1ccc([N+](=O)[O-])cc1`: -8.84%.
On the same count and under the same terms, under `O=C(/C=C/c1cccc([N+](=O)[O-])c1)OCC(=O)N1CCOCC1` stands -1.47%; under `O=C(NN1CCOCC1)c1cccc(F)c1`, 28%.
`CCCCN1CC(COCc2ccccc2)OCCS1(=O)=O` (stereo not drawn): the “activity change, negative = inhibition” value is -20.5%.
Same read-out and setting: under `CN(Cc1cnccn1)C(=O)c1cc(COc2cccc(C(F)(F)F)c2)on1` stands -13.9%.
On the same count and under the same terms, under `COc1ccc(Cl)cc1C=CC=NNC(=O)c1ccncc1` stands -12.9%.
Same read-out and setting: under `CN1CCN(c2nc(Nc3ccc(O)cc3)nc3ccccc23)CC1` stands -19.8%; under `Cc1ccc(C)c(NC(=O)COC(=O)CSc2ccccc2)c1`, -8.78%; under `COc1ccc(-c2nc3c(s2)CCc2onc(-c4ccc(Br)cc4)c2-3)cc1`, 6.47%.
In the case of `CN(C(=O)c1cccc(NC(=O)Cc2ccc([N+](=O)[O-])cc2)c1)C1CCC1`, the Potency was 3.16 µM (active).
As for `COc1cccc(OC)c1C(=O)NC(=S)N1C[C@H]2C[C@H](C1)c1cccc(=O)n1C2`, the “activity change, negative = inhibition” value was 24.9%.
Take `O=C(N/N=C/c1ccc(O)c2ccccc12)c1cccnc1`: the “activity change, negative = inhibition” value is 0.147%.
As for `Cc1ccc(Nc2nc(CSc3nnc(-c4ccncc4)n3-c3ccccc3C)cs2)cc1`, the Potency was 10 µM (active).
Regarding `CN(CC(=O)Nc1ccc(C(N)=O)cc1)S(=O)(=O)c1ccc2c(c1)OCCO2`, the “activity change, negative = inhibition” value was -10.4%.
The same measure, in the same setting: the same measure for `O=C(Nc1ccccc1)Nc1ccc(C(F)(F)F)cn1`: -9.65%.
Turning to `N#Cc1ccc(C(=O)Nc2nc(-c3cccs3)c(C(=O)C(F)(F)F)s2)cc1`, the Potency was 11.2 µM (active).
On to `O=[N+]([O-])c1cc(C(F)(F)F)ccc1NCCc1ccncc1`, for which the “activity change, negative = inhibition” value was -0.741%.
Same read-out and setting: under `CN(CC(=O)NCCc1ccc(F)cc1)CC(=O)Nc1ccc(F)c(F)c1F` stands -17%; under `Cc1occc1C(=O)Nc1cccc(S(=O)(=O)N2CCOCC2)c1`, -4.28%.
Still for that read-out and setting: under `Cc1ccc(S(=O)(=O)N(C)C)cc1NC(=O)C1Cc2ccccc2CN1C(=O)c1ccco1` (stereo not drawn) stands 6.19%; under `Cc1ccnc(SCCn2c(Br)nc3c2c(=O)[nH]c(=O)n3C)n1`, -9.01%; under `Nc1nonc1-n1nnc(C(=O)N/N=C/c2ccccc2O)c1CN1CCCC1`, -7.74%.
Still for that read-out and setting: under `COc1ccccc1/C=C/C(=O)OCC(=O)NC1CCCCCC1` stands -4.31%; under `O=C1c2ccccc2S(=O)(=O)c2cc(N3CCN(c4ccccn4)CC3)ccc21`, 10.4%.
For `CCN1CCN(CCNC(=O)c2ccc(/C=C3/Sc4ccccc4N(Cc4cccc(C)c4)C3=O)cc2)CC1`, the Potency was 8.91 µM (active).
In the case of `CN(C)CCCN(C(=O)c1ccc(S(=O)(=O)N2CCCCCC2)cc1)c1nc2cc3c(cc2s1)OCCO3`, the “activity change, negative = inhibition” value is -25.6%.

Source of the values: PubChem BioAssay AID651820 (National Center for Advancing Translational Sciences (NCATS), 2012).
